Bioassay records deposited in PubChem by National Center for Advancing Translational Sciences (NCATS).
Apoferritin bind – qHTS Assay for Identification of Novel General Anesthetics. Ferritin light chain (Equus caballus), P02791. apoferritin/1-aminoanthracene competitive binding, fluorescence. Potency, µM (series often up to 77.5 µM), hits mostly inhibitors. hit rate 0.074% among 350,000. AID 485281, 2010; also: nearly all actives have a fitted effect of over 20% in size
Target sequence (P02791 2-175 limits assumed): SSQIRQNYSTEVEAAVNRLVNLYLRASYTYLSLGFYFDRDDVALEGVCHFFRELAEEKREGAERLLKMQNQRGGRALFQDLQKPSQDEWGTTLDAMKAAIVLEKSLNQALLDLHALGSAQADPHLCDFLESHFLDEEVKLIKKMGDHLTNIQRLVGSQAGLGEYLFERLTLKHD
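Steps: apoferritin (10 uM) was premixed with half-saturated 1-AMA in PBS, compounds were pin-transferred, plates stood 10 min at room temperature, fluorescence was read at 380/535 nm, and curves were fitted with a Hill equation.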
Mm-Cpn inhibitor – Inhibitors of TCP-1 ring complex (TRiC) of Methanococcus maripaludis (MmCpn): qHTS | hit rate 0.031% among 330,000 | purified Mm-Cpn ATPase, ADP Transcreener TR-FRET | AID 504842, 2011 | Chaperonin Mm-Cpn (Methanococcus maripaludis) | Potency, µM (top dose mostly 76.9 µM), hits mostly inhibitors; also: nearly all actives have a fitted effect of over 80% in size
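Inhibition of chaperonin ATP hydrolysis is measured as reduced ADP production, detected by competitive TR-FRET in which signal falls with ADP. Final enzyme 25 nM and ATP 10 uM, reacted 30 min at 37°C.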
AT treatment – qHTS Assay for Identifying a Potential Treatment of Ataxia-Telangiectasia; F2112 A-T fibroblasts, KAP-1 phosphorylation AlphaLISA; neocarzinostatin DNA damage 30 min before lysis; Potency, µM (series often up to 57.5 µM), most hits filed as activators; hit rate 0.19% among 320,000; also: nearly all actives have a fitted effect of over 45% in size
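ATM-like activity read as KAP-1 phosphorylation via AlphaLISA donor/acceptor antibody pairs after lysis and 6 hr at 25C. Cells were ATM-null patient fibroblasts (F2112, hTERT), dosed 60 min, then exposed to the DSB inducer NCS for 30 min.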
CCT modulator – High-Throughput Screening for Modulators of Cytosolic Chaperonin Activity; purified chaperonin ATPase assay, HTRF ADP detection, 30 min; activity change, % (no concentration beside the values), hits read low; hit rate 0.3% among 360,000; in the data active = activity change below about -30%
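TRiC at 40 or 20 nM final (batch-dependent) in 30 mM Tris pH 7.4, 100 mM KCl, 5 mM MgCl2, 1 mM DTT, with compound at single 76 uM and 10 uM ATP, 30 min at 37 deg C. ADP detected by HTRF Transcreener, 665/615 ratio.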
A number is an active result; i = inactive; ? = inconclusive; nt = no result given; [ ] = another dose, or the depositor's remark. Rows were chosen to be rich in hits. Some 0.47% of all compounds tested hit in one or more screens of this group. Unless noted, calls follow the shape of the dose curve; as a rule, active = well fitted curve in the direction sought with a large enough effect; inconclusive = small, poorly fitted or top-dose-only effect, or another doubt; inactive = no such curve, though single readings can be large; an effect the other way counts as inactive or inconclusive.

SMILES | Apoferritin bind | Mm-Cpn inhibitor | AT treatment | CCT modulator
COc1ccc(Cc2nc3ccc(C(=O)N(C)Cc4cc(C)[nH]n4)cc3o2)cc1OC | i | i | i | -70.1
CCOC(=O)c1ccc(CN(Cc2ccccc2)S(=O)(=O)c2cccc([N+](=O)[O-])c2)cc1 | i | i | i | -32.7
CCOC(=O)c1cnn(-c2ccc(C(=O)Nc3cccc(C(C)=O)c3)cc2)c1N | i | nt | nt | nt
CCOC(=O)C1CCN(c2ncnc3c2nnn3C)CC1 | i | nt | nt | nt
COc1cc(CNCCNC(=O)c2nonc2N)ccc1OCc1ccc(Cl)cc1 | 12.6µM | i | i | i
CCc1ccc(C2C(C#N)=C(N)SC(N)=C2C#N)s1 | i | 35µM | i | i
COc1ccc(-c2cc(C3C4C=CCCC4(C)C(=O)N3Cc3ccccc3)ccc2F)cc1 (stereo unspecified) | i | nt | nt | nt
O=C(NNc1ccc(Cl)cc1)C1CCC1 | i | i | i | -36
CCC(C)c1ccc(NC(=S)N2CCN(C(=O)C3CCCO3)CC2)cc1 (stereo unspecified) | i | i | i | -74
CC(=O)OCC1OC(C#Cc2ccc(C)cc2C)C=CC1OC(C)=O (stereo unspecified) | i[15.3 µM] | nt | nt | nt
Cc1ccccc1OCc1n[nH]c(=S)n1-c1cccc(Cl)c1 | i | i | i | i
Nc1nnc(SCc2ccccc2Cl)s1 | 11µM | nt | nt | i
COc1ccc(-c2cn3c(n2)sc2cc(C(=O)NCCc4ccccc4)ccc23)cc1 | i | nt | nt | nt
COCCn1c(C)cc(O)c(C(c2ccccc2F)N2CCN(c3ccccc3)CC2)c1=O (stereo unspecified) | i | nt | nt | nt
CCOc1ccccc1NC(=O)Cn1ccn(Cc2ccc(C)cc2)c(=O)c1=O | i | nt | nt | nt
O=C(Nc1cccc(C(F)(F)F)c1)c1cc(S(=O)(=O)N2CCCC2)c[nH]1 | i | nt | nt | nt
CC(=O)c1ccc(NC(=O)CN2CCN(c3ccccc3)CC2)cc1 | i | i | i | -33.6
COc1ccc(C)cc1NC(=O)C(=O)NCCc1csc(-c2ccc(C)cc2)n1 | i | nt | nt | nt
Cc1nn(CC(=O)N2CCc3ccccc3C2)c(C)c1Cl | i | i | i | -79.9
COc1cc(/C=C/C(=O)OCC(=O)Nc2ccc(NC(C)=O)cc2)cc(S(=O)(=O)N2CCc3ccccc32)c1OC | i | i | i | -44.8
COc1ccc(-c2cnc3c(NC(C)=O)cc(-c4ccc(C(=O)NC5CC5)cc4)cn23)cc1OC | nt | nt | nt | i
Brc1ccc2nc(-c3ccncc3)c(NC3CCCC3)n2c1 | i | i | i | -36
N[C@@H](CCS(=O)O)C(=O)O | i | nt | nt | nt
O=C(NC(Cc1ccccc1)C(=O)N1CCCCCC1)c1ccccc1 (stereo unspecified) | ? | i | i | i
Cc1ccc(NC(=O)CN2C(=O)CC(c3ccc(C)c(C)c3)=Nc3ccccc32)cc1 | i | nt | nt | nt
SMILES | Apoferritin bind | Mm-Cpn inhibitor | AT treatment | CCT modulator
NC(=O)CSc1ncc2c(n1)-c1ccccc1N(Cc1ccc(Cl)cc1)S2(=O)=O | i | nt | nt | nt
CCC1CCCCN1CC(C)(C)NS(=O)(=O)c1ccccc1 (stereo unspecified) | i | i | 35.5µM | i
Cc1ccc(-c2ccc(=O)n(CC(=O)Nc3ccc(C)cc3Cl)n2)cc1 | 10µM | nt | nt | nt
COCCc1ccc(OC[C@H](O)CNC(C)C)cc1 | i | nt | nt | nt
Cn1c(=O)c(=O)n(C)c2cc([N+](=O)[O-])c([N+](=O)[O-])cc21 | i | i | i | -32
CCN(CC)S(=O)(=O)c1ccc(N2CCOCC2)c(NC(=O)c2ccccc2)c1 | i | i | i | i
COCCN(C(=S)Nc1ccccc1C)C(C)c1ccco1 (stereo unspecified) | i | i | 32µM | i
Cc1cc(C(=O)OCC(=O)Nc2ccccc2Br)c(C)o1 | nt | i | i | -53.4
C=CCNC(=S)NNc1nc(N2CCCC2)nc(N2CCCC2)n1 | i | i | i | -53.9
CCCCCCCCCCS(=O)(=O)N/N=C/c1ccc([N+](=O)[O-])cc1 | 20µM | i | i | i
O=C(O)c1ccc2nc(-c3cc4cc(Cl)ccc4oc3=O)[nH]c2c1 | i | nt | nt | nt
COc1cccc(-c2ccc(=O)n(CC(=O)Nc3cc4c(cc3NC(C)=O)OCCO4)n2)c1 | i | i | i | i
CCOc1ccc(NC(=O)c2ccc(NC(=O)N3CCSc4ncccc43)cc2)cc1 | i | nt | nt | nt
Cc1cc(C(=O)Nc2nnc(C(F)(F)F)s2)cs1 | i | i | i | -34
O=C(CN1CCN(Cc2ccc(F)cc2)C1=O)NCc1ccccc1 | i | nt | nt | nt
